# Experimental data from ChEMBL document CHEMBL1961873, “Compounds: GSK PKIS; Assays: Nanosyn kinase panel” (2012).
# How the values were obtained:
# [1] = biological target: Tyrosine-protein kinase receptor UFO (Homo sapiens) (UniProt P30530); conditions: at 1 µM
# [2] = biological target: Tyrosine-protein kinase Blk (Homo sapiens) (UniProt P51451); conditions: at 0.1 µM
# [3] = biological target: Tyrosine-protein kinase Blk (Homo sapiens) (UniProt P51451); conditions: at 1 µM
# [4] = biological target: T1, Cytoplasmic tyrosine-protein kinase BMX (Homo sapiens) (UniProt P51813); conditions: at 0.1 µM
# T1 sequence (whole entry): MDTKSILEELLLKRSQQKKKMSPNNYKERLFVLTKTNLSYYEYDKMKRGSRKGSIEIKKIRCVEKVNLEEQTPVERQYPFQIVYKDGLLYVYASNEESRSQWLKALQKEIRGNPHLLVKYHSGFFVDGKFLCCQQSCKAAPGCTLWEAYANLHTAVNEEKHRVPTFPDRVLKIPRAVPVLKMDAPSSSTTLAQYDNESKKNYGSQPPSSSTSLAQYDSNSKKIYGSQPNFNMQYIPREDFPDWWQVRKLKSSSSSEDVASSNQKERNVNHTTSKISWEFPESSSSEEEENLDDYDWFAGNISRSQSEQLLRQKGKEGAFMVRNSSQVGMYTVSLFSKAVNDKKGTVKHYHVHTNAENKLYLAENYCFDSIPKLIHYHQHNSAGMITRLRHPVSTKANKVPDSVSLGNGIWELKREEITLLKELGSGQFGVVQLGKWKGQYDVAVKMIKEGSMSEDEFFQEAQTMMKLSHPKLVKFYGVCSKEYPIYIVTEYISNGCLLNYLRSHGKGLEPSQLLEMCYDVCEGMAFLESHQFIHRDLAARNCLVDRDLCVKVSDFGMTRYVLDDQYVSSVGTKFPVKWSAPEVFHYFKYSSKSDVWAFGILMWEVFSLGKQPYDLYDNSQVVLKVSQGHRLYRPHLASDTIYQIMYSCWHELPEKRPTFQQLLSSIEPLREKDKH
# [5] = biological target: T1, Cytoplasmic tyrosine-protein kinase BMX (Homo sapiens); conditions: at 1 µM
# [6] = biological target: Protein-tyrosine kinase 6 (Homo sapiens) (UniProt Q13882); conditions: at 0.1 µM
# [7] = biological target: Protein-tyrosine kinase 6 (Homo sapiens) (UniProt Q13882); conditions: at 1 µM
# [8] = biological target: Tyrosine-protein kinase BTK (Homo sapiens) (UniProt Q06187); conditions: at 0.1 µM
# [9] = biological target: Tyrosine-protein kinase BTK (Homo sapiens) (UniProt Q06187); conditions: at 1 µM
# [10] = biological target: Tyrosine-protein kinase CSK (Homo sapiens) (UniProt P41240); conditions: at 0.1 µM;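 also: value given is the averaged percent inhibition of CSK kinase activity, from the GSK PKIS kinase inhibitor set screening panel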
# Chain of Tyrosine-protein kinase CSK (Homo sapiens) (P41240 2-450 limits assumed): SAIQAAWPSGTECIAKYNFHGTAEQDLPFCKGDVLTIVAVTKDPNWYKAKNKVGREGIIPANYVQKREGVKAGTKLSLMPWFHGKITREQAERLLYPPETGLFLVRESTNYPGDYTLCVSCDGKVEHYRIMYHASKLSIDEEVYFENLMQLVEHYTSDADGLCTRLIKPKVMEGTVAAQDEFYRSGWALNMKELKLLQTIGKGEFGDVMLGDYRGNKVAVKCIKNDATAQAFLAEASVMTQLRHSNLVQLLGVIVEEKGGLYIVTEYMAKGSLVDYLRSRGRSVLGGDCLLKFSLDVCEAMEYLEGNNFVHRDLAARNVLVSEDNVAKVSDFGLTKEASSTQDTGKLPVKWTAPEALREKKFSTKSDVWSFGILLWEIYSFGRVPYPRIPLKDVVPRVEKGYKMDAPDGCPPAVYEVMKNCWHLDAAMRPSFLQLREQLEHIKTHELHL
# Chain of Tyrosine-protein kinase receptor UFO (Homo sapiens) (P30530 whole entry): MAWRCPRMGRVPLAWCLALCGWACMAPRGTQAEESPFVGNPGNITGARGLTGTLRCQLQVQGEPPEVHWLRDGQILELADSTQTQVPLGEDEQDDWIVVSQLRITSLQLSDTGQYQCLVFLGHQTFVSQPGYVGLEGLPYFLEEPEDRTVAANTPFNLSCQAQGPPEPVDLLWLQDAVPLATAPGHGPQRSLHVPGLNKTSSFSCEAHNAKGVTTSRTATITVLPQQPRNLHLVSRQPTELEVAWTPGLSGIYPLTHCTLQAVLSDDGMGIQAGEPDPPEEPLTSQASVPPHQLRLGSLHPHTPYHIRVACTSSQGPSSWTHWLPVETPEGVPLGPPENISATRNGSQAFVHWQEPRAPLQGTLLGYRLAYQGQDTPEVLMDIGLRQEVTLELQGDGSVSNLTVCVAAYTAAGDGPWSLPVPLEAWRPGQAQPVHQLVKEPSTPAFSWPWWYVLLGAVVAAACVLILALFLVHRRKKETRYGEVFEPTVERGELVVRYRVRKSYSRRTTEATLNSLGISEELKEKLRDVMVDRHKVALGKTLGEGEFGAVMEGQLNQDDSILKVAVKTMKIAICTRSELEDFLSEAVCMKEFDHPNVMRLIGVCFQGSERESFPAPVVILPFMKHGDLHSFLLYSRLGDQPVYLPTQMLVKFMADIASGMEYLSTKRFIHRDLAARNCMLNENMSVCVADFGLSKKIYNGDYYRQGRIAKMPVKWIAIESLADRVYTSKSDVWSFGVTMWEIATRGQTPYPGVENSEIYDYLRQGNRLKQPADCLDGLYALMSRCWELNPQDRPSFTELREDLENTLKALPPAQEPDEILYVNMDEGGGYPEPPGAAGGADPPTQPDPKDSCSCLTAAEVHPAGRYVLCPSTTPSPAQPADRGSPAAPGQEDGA
# Chain of Tyrosine-protein kinase Blk (Homo sapiens) (P51451 2-505 limits assumed): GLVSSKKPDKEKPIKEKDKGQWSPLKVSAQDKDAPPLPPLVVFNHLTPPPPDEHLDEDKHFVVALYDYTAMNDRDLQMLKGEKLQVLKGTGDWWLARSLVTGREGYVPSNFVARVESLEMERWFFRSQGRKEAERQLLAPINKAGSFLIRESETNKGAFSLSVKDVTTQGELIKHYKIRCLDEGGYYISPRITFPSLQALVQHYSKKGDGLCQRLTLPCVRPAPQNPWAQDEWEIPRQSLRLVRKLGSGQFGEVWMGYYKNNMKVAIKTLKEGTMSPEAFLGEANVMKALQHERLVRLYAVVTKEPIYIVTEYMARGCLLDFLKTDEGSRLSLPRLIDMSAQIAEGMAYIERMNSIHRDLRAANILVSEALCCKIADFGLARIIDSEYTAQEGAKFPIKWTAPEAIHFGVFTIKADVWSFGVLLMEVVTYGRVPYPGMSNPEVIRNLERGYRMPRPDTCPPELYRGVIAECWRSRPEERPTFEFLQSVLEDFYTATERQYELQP
# Chain of Tyrosine-protein kinase BTK (Homo sapiens) (Q06187 whole entry): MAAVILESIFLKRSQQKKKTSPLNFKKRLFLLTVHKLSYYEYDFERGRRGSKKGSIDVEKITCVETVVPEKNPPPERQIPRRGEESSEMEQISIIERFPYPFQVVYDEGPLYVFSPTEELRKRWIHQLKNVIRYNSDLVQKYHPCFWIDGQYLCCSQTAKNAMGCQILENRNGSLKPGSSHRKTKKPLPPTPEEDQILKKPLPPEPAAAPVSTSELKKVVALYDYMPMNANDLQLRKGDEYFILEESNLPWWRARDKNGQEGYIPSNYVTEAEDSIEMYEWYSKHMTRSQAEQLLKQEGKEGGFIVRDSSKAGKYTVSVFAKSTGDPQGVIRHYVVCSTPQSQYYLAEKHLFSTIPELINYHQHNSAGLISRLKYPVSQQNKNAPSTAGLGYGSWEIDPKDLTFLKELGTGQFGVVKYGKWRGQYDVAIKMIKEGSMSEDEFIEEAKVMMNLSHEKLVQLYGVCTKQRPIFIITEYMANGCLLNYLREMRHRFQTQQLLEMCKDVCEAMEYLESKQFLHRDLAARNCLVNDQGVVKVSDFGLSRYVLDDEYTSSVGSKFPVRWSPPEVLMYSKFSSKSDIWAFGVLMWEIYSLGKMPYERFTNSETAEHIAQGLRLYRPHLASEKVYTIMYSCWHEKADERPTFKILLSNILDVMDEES
# Chain of Protein-tyrosine kinase 6 (Homo sapiens) (Q13882 whole entry, looked up): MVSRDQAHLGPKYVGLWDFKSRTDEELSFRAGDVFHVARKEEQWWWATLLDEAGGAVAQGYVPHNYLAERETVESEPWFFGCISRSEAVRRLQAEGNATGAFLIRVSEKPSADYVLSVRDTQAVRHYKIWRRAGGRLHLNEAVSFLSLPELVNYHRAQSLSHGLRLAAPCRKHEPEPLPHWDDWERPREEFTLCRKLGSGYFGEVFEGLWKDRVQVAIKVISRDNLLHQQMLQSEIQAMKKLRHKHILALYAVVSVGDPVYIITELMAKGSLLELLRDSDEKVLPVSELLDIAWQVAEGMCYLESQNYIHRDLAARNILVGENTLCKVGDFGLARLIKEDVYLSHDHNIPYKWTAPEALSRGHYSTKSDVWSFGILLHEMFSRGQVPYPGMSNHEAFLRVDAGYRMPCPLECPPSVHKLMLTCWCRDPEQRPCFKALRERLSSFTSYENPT
Structure (SMILES),inhibition [1] [%],inhibition [2] [%],inhibition [3] [%],inhibition [4] [%],inhibition [5] [%],inhibition [6] [%],inhibition [7] [%],inhibition [8] [%],inhibition [9] [%],inhibition [10] [%]
O=C(Nc1n[nH]c2cc(-c3ccc(F)cc3)ccc12)C1CC1,-2.92,1.55,7.03,0.57,5.89,3.22,2.76,-1.4,-0.88,3.39
c1cc(-c2cnn3nc(N4CCOCC4)ccc23)nc(NC2CC2)n1,-5.65,2.34,7.51,0.89,2.31,6.35,7.89,1.63,2.33,10.8
COc1cc2c(cc1Nc1nc(Nc3ccsc3C(N)=O)c3cc[nH]c3n1)N(C(=O)CN(C)C)CCC2(C)C,85.5,3.19,6.26,3.79,5.73,5.95,19.2,0.08,1.1,2.59
FC(F)(F)c1cccc(-c2nn3ncccc3c2-c2ccnc(Nc3ccc4c(c3)OCCO4)n2)c1,-1.04,4.81,45.5,7.84,29.9,4.61,28.5,-0.12,2.88,5.73
CCCN1CCC(c2ccc(Nc3nc(Nc4cc(F)ccc4C(N)=O)c4cc[nH]c4n3)c(OC)c2)CC1,66,3.5,8.52,3.68,6.36,13.5,64.8,-1.53,-1.71,1.38
CCn1c(-c2nonc2N)nc2cnc(Oc3cccc(NC(=O)c4ccc(N(C)C)cc4)c3)cc21,-3.3,0.9,2.27,1.63,1.66,-0.08,-0.57,-0.86,-0.69,2.19
O=S(=O)(CCNCc1ccc(-c2ccc3ncnc(Nc4ccc(OCc5cccc(F)c5)c(Cl)c4)c3c2)o1)c1ccccc1,-5.93,2.67,6.67,5.7,6.77,6.2,6.15,-0.83,1.59,7.31
CCN(CC)S(=O)(=O)c1ccc(OC)c(Nc2ncc(-c3ccccc3)o2)c1,-0.53,3.51,31.4,-2.19,7.38,-0.82,3.3,2.59,3.38,1.59
CCn1c(-c2nonc2N)nc2ccccc21,0.96,1.38,3.02,-0.5,3.8,4.51,3.44,1.6,2.63,2.25
CC(=O)Nc1cccc(C#Cc2cncnc2Nc2ccc(OCc3cccc(F)c3)c(Cl)c2)c1,1.6,2.4,1.37,0.73,4.15,1.35,1.55,2.74,5.12,5.08
NS(=O)(=O)c1ccc(N/N=C2\C(=O)Nc3ccc4ncccc4c32)cc1,36.8,8.45,60,6.88,25.3,5.86,31.9,1.8,13,1.66
N#Cc1c(NC(=O)c2ccc(F)cc2)sc2c1CCCC2,-1.26,0.68,1.75,1.31,0.33,-0.11,-2,-1.3,-0.45,1.81
Nc1nc(-c2cccc(Cl)c2)c(-c2ccc3ncccc3n2)s1,-8.66,3.51,7.22,2.53,5.31,5.86,10.6,0.83,-0.84,5.57
[O-][S+]1CCN(Cc2ccc(-c3ccc4ncnc(Nc5ccc(OCc6cccc(F)c6)c(Cl)c5)c4c3)o2)CC1,-4.13,1.74,7.66,7.13,7.73,4.81,7.3,-0.42,0.99,6.74
N#Cc1c(NC(=O)CN2CCOCC2)sc2c1CCCC2,-0.41,3.64,3.64,-0.4,3.55,0.26,6.1,0.98,3.11,6.19
CCn1c(-c2nonc2N)nc2c(C#CC(C)(C)O)nc(OC[C@H](N)c3ccccc3)cc21,-3,3.73,2.85,3.88,5.18,2.66,2.72,0.09,0.56,-1.53
Fc1ccc(-c2nn3ccccc3c2-c2ccncc2)cc1,0.78,0.92,2.66,-1.75,1.42,-1.18,7.58,-2.02,-1.29,-0.04
COc1ccc(CNC(=O)c2ccc(-c3cc(-c4nnc(C)o4)ccc3C)cc2)cc1,2.74,2.54,0.87,-0.31,0.63,0.56,4.1,0.04,2.36,3.65
COC(=O)c1sc(-n2cnc3cc(OC)c(OC)cc32)cc1OCc1ccccc1C(F)(F)F,-2.03,3.54,22.4,3.04,6.66,2.66,4.35,-0.65,1.6,1.76
CCn1cc(-c2ccnc3[nH]ccc23)c(-c2cccc(NC(=O)Nc3ccc(OCc4ccccc4)cc3)c2)n1,0.9,2.54,18.7,1.09,-0.27,3.04,16.2,0.34,3.3,-0.47
COC(=O)Nc1nc2ccc(S(=O)(=O)c3ccc(NC(=O)Nc4cc(C(F)(F)F)ccc4F)cc3)cc2[nH]1,-1.71,1.71,3.18,6.6,5.12,2.94,2.51,1.86,0.94,2.8
Cc1ccc(O)cc1Nc1ccnc2cc(-c3ccccn3)ccc12,-6.05,12.5,61.8,19.8,69.2,52.5,96.9,4.79,34.5,14.5
CNC(=O)c1cncc(/C=C/c2ccccc2Cl)c1,-0.52,3.84,4.55,1.47,8.42,0.17,10,1.39,2.01,0.04
Nc1ncc(-c2cccc(S(N)(=O)=O)c2)c2scc(-c3ccc(F)c(Cl)c3)c12,-2.44,5.6,28.2,14.5,56.5,7.08,47.5,3.15,25.1,23.1
NC(=O)c1sc(-n2cnc3ccc(C(F)(F)F)cc32)cc1OCc1ccccc1Br,-3.8,2.51,3.45,1.05,2.91,3.76,5.16,-0.59,-2.44,4.79
Cc1ccc2c(-c3ccnc(Nc4ccccc4)n3)c(-c3ccc(F)cc3)nn2n1,-3.51,6.22,49,3.36,42.7,15.2,63.4,2.84,6.06,3.99
COc1cccc(-c2c[nH]c3c(N/N=C/c4ccncc4)ncnc23)c1,3.21,7.63,57.9,8.13,45.1,2.51,4.81,0.88,2.48,4.78
CCOc1ccc2c(-c3ccnc(Nc4cccc(C(F)(F)F)c4)n3)cnn2n1,-0.78,2.21,3.22,3.34,1.94,-0.32,0.97,0.07,1.18,1.57
Cc1cccc2c1NC(=O)/C2=N\Nc1ccc(S(N)(=O)=O)cc1,-0.34,1.72,5.96,-0.08,2.79,0.03,1.67,1.48,1.48,3.78
